miR122 inh – miR-122 inhibition in Huh7 cells | Huh7 miR-122 Renilla luciferase sensor, 48 h; neutral wells = 0, positive control = 100 | activation (reporter increase), % at 12.5 µM | 340,000 compounds, 0.3% hits | AID 602342;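 active = mean replicate activation score at least 90 and every replicate individually at or above 90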;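 note: higher luciferase means less miR-122 activity so hits act as miR-122 inhibitors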
PvdQ inh – blocks Pseudomonas aeruginosa PvdQ acylase activity | purified PvdQ acylase, fluorescence plate reader | inhibition, % at 10 µM | 340,000 compounds, 0.063% hits; in the data active = inhibition above about 30%, passing the limit was not always enough
DENV2 CPE – inhibitors of DENV2 cytopathic effect; DENV2-infected cells, cytopathic effect rescue, plate reader; CPE inhibition, % at 9.99 µM; 350,000 compounds, 1.7% hits; AID 651640; in the data active = CPE inhibition above about 20%, passing the limit was not always enough; tested in BHK-21 cells
C2C12 statin – protects C2C12 myotubes from simvastatin toxicity | rescue of ATP level, % at 7.49 µM | AID 602340 | ATP luminescence, 48 h; scaled: DMSO 0, geranylgeraniol control 100 | 330,000 compounds, 0.78% hits;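 active = mean ATP rescue above about 67%, or every replicate alone reaching that limit, limit read from the data, passing the limit was not always enough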;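 note: myotubes were challenged with 10 µM simvastatin during compound exposure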
PGC1a acetyl inh – lowers PGC1a acetylation signal in U2OS cells. 350,000 compounds, 0.17% hits. AlphaScreen anti-acetyl-lysine; with virally co-expressed GCN5 acetyltransferase. inhibition, % at 15.6 µM;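 active = every replicate shows inhibition of at least 40%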
Hits are given with their value; – = inactive; ? = inconclusive; · = not tested or not shown; ! = not confirmed by another sample; [ ] = dose if it differs, or a comment. In the library only some 2.2% were active in any assay of this set; here they are far more common.

SMILES | miR122 inh | PvdQ inh | DENV2 CPE | C2C12 statin | PGC1a acetyl inh
O=C(COc1ccc(S(=O)(=O)NC2CCCCC2)cc1)NC1CCCCC1 | – | – | · | · | –
Cc1noc(C)c1NC(=O)Nc1ccc2c(c1)C(=O)N([C@@H](C)CO)C[C@@H](C)[C@@H](CN(C)C(=O)Nc1ccc(C(F)(F)F)cc1)O2 | – | · | 32 | – | –
CSc1nc2ccc(S(=O)(=O)NC3CCCCC3)cc2s1 | 175 | – | · | – | –
CCC(=O)N1[C@H](CN(C)C(C)=O)[C@@H](c2ccc(-c3cccnc3)cc2)[C@@H]1CO | – | · | – | – | –
C[C@@H]1CN([C@H](C)CO)C(=O)c2cccc(NS(=O)(=O)c3ccc(F)cc3)c2O[C@H]1CN(C)Cc1ccc(C(F)(F)F)cc1 | – | · | – | – | –
COc1cccc(NS(=O)(=O)c2ccc3c(c2)CCN3C(C)=O)c1 | · | – | – | – | ·
C/C=C/c1ccc([C@H]2[C@@H](CO)N(C(=O)CC)C23CN(S(=O)(=O)CC)C3)cc1 | · | · | – | · | –
COc1ccc(S(=O)(=O)NC2CCCCC2)cc1C | 137 | – | – | – | –
CCNC(=O)c1cc2c(c(-c3cccc(-c4ccncc4)c3)n1)[C@@H](CCO)N(S(=O)(=O)CC)C2 | · | · | 51 | · | –
Cc1ccc(S(=O)(=O)Nc2cccc3c2O[C@@H](CN(C)C(=O)Nc2ccccc2)[C@H](C)CN([C@H](C)CO)C3=O)cc1 | – | · | · | – | –
C[C@H]1CCCCO[C@H](CN(C)C)[C@@H](C)CN([C@@H](C)CO)C(=O)c2cc(NC(=O)c3ccccc3)ccc2O1 | – | · | ? | – | –
O=C(Cc1cccs1)Nc1nnc(CCc2ccccc2)s1 | – | – | · | – | –
COc1ccc(NC(=O)N(C)C[C@H]2OCCCC[C@H](C)Oc3ccc(NC(=O)c4ccncc4)cc3C(=O)N([C@@H](C)CO)C[C@@H]2C)cc1 | – | · | 49 | · | –
Cc1cc(O)c(N=Nc2ccc(C(=O)O)cc2)cc1C | – | – | – | – | 50
C[C@@H]1CN([C@H](C)CO)C(=O)c2cc(NC(=O)c3ccncc3)ccc2O[C@@H](C)CCCCO[C@H]1CN(C)C(=O)Nc1ccc(F)cc1 | – | · | 26 | · | –
CCOC(=O)[C@H]1[C@H]2COc3ccccc3[C@@H]2N2C(=O)[C@@H](CO)NC(=O)[C@@]12C | – | – | 28.9 | – | ·
NC12CC3CC(C1)CC(CC(=O)O)(C3)C2 | – | – | – | – | –
COc1cc(C(=S)N2CCCCC2)ccc1OCC(=O)Nc1ccc(F)cc1 | · | – | 98 | – | ·
CCC(C)(C)NC(=O)C(c1cccn1C)N(C(=O)Cn1nnc2ccccc21)c1ccc(OC)cc1OC (stereo not given) | 92 | – | · | – | –
COc1ccc(S(=O)(=O)N(C)C[C@H]2Oc3c(NC(=O)NC4CCCCC4)cccc3C(=O)N([C@H](C)CO)C[C@@H]2C)cc1 | – | – | 70.1! | – | –
C[C@@H]1CCCCO[C@@H](CN(C)C(=O)c2ccccc2)[C@H](C)CN([C@H](C)CO)C(=O)c2cc(NS(=O)(=O)c3ccc(F)cc3)ccc2O1 | – | · | 22 | · | –
COc1cc(SC)ccc1C(=O)NC1CCCCC1 | – | – | · | 80.8 | –
Clc1ccc(CNC2CCN(Cc3ccccc3)CC2)cc1 | – | – | – | – | –
C[C@@H]1CN([C@H](C)CO)C(=O)c2cc(NS(=O)(=O)c3ccc(F)cc3)ccc2O[C@@H](C)CCCCO[C@H]1CN(C)CC1CCCCC1 | – | · | – | – | –
Cc1ccc(S(=O)(=O)N(C)C[C@@H]2Oc3ccc(NC(=O)Nc4ccc(C(F)(F)F)cc4)cc3CC(=O)N([C@@H](C)CO)C[C@H]2C)cc1 | – | · | 28.0 | – | –
SMILES | miR122 inh | PvdQ inh | DENV2 CPE | C2C12 statin | PGC1a acetyl inh
C[C@H](CO)N1C[C@H](C)[C@@H](CN(C)C(=O)NC2CCCC2)Oc2ncc(-c3ccc(F)cc3)cc2C1=O | – | · | – | – | –
CO[C@@H]1CN(C)C(=O)c2ccc(NS(C)(=O)=O)cc2OC[C@H](C)N(Cc2nccs2)C[C@@H]1C | · | · | 71.8 | – | –
Cc1ccc(C)c(/C(O)=C2\C(=O)C(=O)N(CCCn3ccnc3)C2c2ccncc2)c1 (stereo not given) | – | – | · | 83.7 | –
C[C@@H]1CN([C@H](C)CO)C(=O)c2c(c3ccccc3n2C)-c2ccccc2CO[C@H]1CN(C)C(=O)c1ccc(F)cc1 | · | · | – | – | –
CCCCn1c(C(C)NC(=O)c2cccs2)nc2ccccc21 (stereo not given) | – | – | · | 135 | –
COC(=O)C[C@@H]1CC[C@H]2[C@H](COc3ccc(NC(=O)c4cnccn4)cc3C(=O)N2C)O1 | – | · | – | – | –
CCOC(=O)c1ccc(S(=O)(=O)N2CCN(C(=O)CSc3nc4ccccc4o3)CC2)cc1 | – | – | 29 | – | –
O=C(NC1CCCCC1)N[C@H]1C=C[C@@H](CC(=O)N2CCOCC2)O[C@@H]1CO | · | · | 108 | – | –
COC(=O)C1=C(C)N(C)C(=NCc2ccc(OC)cc2)NC1c1ccc(F)cc1 (stereo not given) | · | · | 50 | · | ·
COCC(=O)Nc1ccc2c(c1)OC[C@@H](C)N(Cc1cc(F)ccc1F)C[C@@H](C)[C@@H](OC)CN(C)C2=O | · | · | 31 | – | –
COc1ccc(NC(=O)Nc2ccc3c(c2)C(=O)N([C@@H](C)CO)C[C@H](C)[C@H](CN(C)Cc2ccc(C(F)(F)F)cc2)O3)cc1 | 149.5[16.7 µM] | · | – | – | –
CCN(CC)C(=O)c1scc2c1OCCO2 | – | – | · | 120 | –
CCCCNS(=O)(=O)c1ccc(OC)c(Cl)c1Cl | 222 | – | · | – | –
COc1ccc2c3c([nH]c2c1)[C@@H](CO)N(CC1CC1)CC31CCN(C(=O)c2ccccc2F)CC1 | · | · | – | · | –
Cc1c(NC(=O)C(C#N)=C2CCCCC2)c(=O)n(-c2ccccc2)n1C | – | – | · | 106 | –
COCC#Cc1ccc2c(c1)O[C@@H](CN(C)Cc1ccc(F)cc1)[C@H](C)CN([C@@H](C)CO)S2(=O)=O | – | · | – | – | –
Cc1ccc(N(C)C(=O)N2CCN(S(=O)(=O)c3ccc(C)cc3)CC2)cc1 | · | – | 59 | – | –
C[C@H]1CN([C@@H](C)CO)C(=O)Cc2cc(NC(=O)CCCCCC(=O)Nc3ccccc3N)ccc2O[C@H]1CN(C)C(=O)Nc1cccc2ccccc12 | · | · | 28 | · | –
COc1ccc(S(=O)(=O)Nc2ccc3c(c2)CC(=O)N([C@@H](C)CO)C[C@@H](C)[C@@H](CN(C)C(=O)Nc2ccc(F)cc2)O3)cc1 | – | · | – | – | –
CC(=O)Nc1ccc(S(=O)(=O)Nc2ccc(S(=O)(=O)N3CCCCCC3)cc2)cc1 | – | – | · | – | –
Cc1ccc(C)c(/C=N/NC(=S)NCCc2ccccc2)c1 | – | – | · | 133 | –
Fc1ccc(CNC2CCN(Cc3ccccc3)CC2)cc1 | – | – | 35 | – | –
C[C@@H]1CN([C@H](C)CO)C(=O)c2cc(NC(=O)CCCCCC(=O)Nc3ccccc3N)ccc2O[C@H]1CN(C)S(C)(=O)=O | – | · | – | · | –

Screening results deposited in PubChem by Broad Institute.
